Reference: PubChem BioAssay (NCATS)
Results filed as inconclusive are left out. Activity calls are given as the source filed them. Unless noted, calls come from the whole dose curve; as a rule, active = well fitted curve in the direction sought with a large enough effect; inconclusive = small, poorly fitted or top-dose-only effect, or another doubt; inactive = no such curve, though single readings can be large; an effect the other way counts as inactive or inconclusive.

How the values were obtained:
[1] = biological target: Lysosomal acid glucosylceramidase (Homo sapiens) (UniProt P04062); assay: Glucocerebrosidase-p2 (AID 348; in the data active = potency below about 10 µM; note: potency is the fitted concentration of half-maximal effect); conditions: purified GBA, blue fluorogenic substrate, 40 min
In short: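 Compounds titrated from 0.6 nM upwards against 0.2 nM enzyme in pH 5.9 citric acid/KH2PO4, taurocholate, tween-20; blue fluorogenic substrate 80 uM, 40 min room temperature, stopped and read Ex 365/Em 440 for AC50.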

[2] = biological target: Glucocorticoid receptor (Homo sapiens) (UniProt P04150); assay: GR-GFP Redistribution (AID 450;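 active = compounds whose dose series gives a full or clear partial fitted curve of increased nuclear translocation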; note: potency is the fitted concentration of half-maximal effect); conditions: U2OS GR-GFP nuclear translocation, laser cytometry, 2 h
[3] = biological target: Glucocorticoid receptor (Homo sapiens) (UniProt P04150); assay: GR-EFC Redistribution (AID 451; calls by dose curve; note: potency is the fitted concentration of half-maximal effect); conditions: CHO-K1 GR-EFC translocation, beta-gal luminescence, 2 h
In short: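 Translocation of GR-ED fusion to nuclear EA restores b-gal, read by luminescence after 1 h room-temperature detection. Engineered CHO-K1 biosensor cells, 1,000/well, exposed 2 h at 37 C to titrations up to 46 uM final.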

[4] = biological target: 3',5'-cyclic-AMP phosphodiesterase 4B (Homo sapiens) (UniProt Q07343); assay: qHTS Assay for Inhibitors of PDE-IV (AID 607; active = well fitted activation curve with a large enough effect in the main read-out, with a control signal flat, not every such curve was filed as active; note: % of control where 0% means no effect); conditions: HEK293 ACTOne CNG channel cells, membrane potential fluorescence; series mostly up to 22.9 µM
In short: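 HEK293 ACTOne cells with CNG channel (1000/well), endogenous PDE4; membrane potential dye, compounds up to 22.9 uM final. Fluorescence Ex 535/Em 590; RO 20-1724 (100 uM final) as reference.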

[5] = biological target: Dual specificity protein kinase CLK4 (Homo sapiens) (UniProt Q9HAZ1); assay: qHTS Assay for Inhibitors of CDC-like Kinase 4 (ADP-Glo Assay) (AID 1771); conditions: recombinant CLK4, ADP-Glo luminescence; series mostly up to 80 µM; note: nearly all actives have a fitted effect of over 70% in size; note: potency is the fitted concentration of half-maximal effect
In short: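 Clk4 (25 nM) was incubated 1 hr at room temperature with 100 uM RS repeat peptide and 1 uM ATP in buffer with 2 mM MgCl2, 0.5 mM EGTA, 2.5 mM DTT. ADP formed was quantified by ADP-Glo luminescence.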

[6] = biological target: Dual specificity protein kinase CLK4 (Homo sapiens) (UniProt Q9HAZ1); assay: qHTS Assay for Inhibitors of CDC-like Kinase 4 (ADP-FP Assay) (AID 1795); conditions: Transcreener ADP fluorescence polarization; series mostly up to 50 µM;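 note: recombinant human CLK4 phosphorylating RS repeat peptide at 1 µM ATP; % is set by controls: 0 for no effect and ±100 for the full control effect; nearly all actives have a fitted effect of over 60% in size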
In short: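 Inhibition of ADP formation by 6.25 nM Clk4 is measured using 1 uM ATP and 100 uM RS repeat peptide over one hour. Produced ADP displaces a fluorescent tracer from antibody, lowering polarization.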

[7] = biological target: Ubiquitin carboxyl-terminal hydrolase 1 (Homo sapiens) (UniProt O94782); assay: Inhibitors of USP1/UAF1: Pilot qHTS (AID 504865); conditions: purified USP1/UAF1, Ub-rhodamine cleavage fluorescence; series mostly up to 54.9 µM;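 note: rhodamine fluorescence freed from ubiquitin-rhodamine substrate followed over time; top concentration of the series differs between compounds; % is set by controls: 0 for no effect and ±100 for the full control effect; nearly all actives have a fitted effect of over 35% in size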
In short: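 Kinetic fluorescence assay: 1nM USP1/UAF1, 15 min compound preincubation, then 150nM Ub-Rho; 480/540 nm.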

[8] = Primary qHTS for small molecule stabilizers of the endoplasmic reticulum resident proteome: Secreted ER Calcium Modulated Protein (SERCaMP) assay (AID 1508630); conditions: SH-SY5Y GLuc-SERCaMP (Gaussia luciferase released on ER calcium loss) secretion, thapsigargin, luminescence; series mostly up to 38.4 µM; note: % is set by controls: 0 for no effect and ±100 for the full control effect
In short: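 GLuc-SERCaMP-expressing SH-SY5Y cells, pretreated 16 h with compound, are challenged with thapsigargin to empty ER calcium stores; after 4 h, coelenterazine is added directly to the medium and luminescence is imaged.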

[9] = AP1 Signaling Pathway (AID 357; active = well fitted curve in either direction with a large enough effect, not every such curve was filed as active; note: % is set by controls: 0 for no effect and ±100 for the full control effect); conditions: ME-180 AP-1-bla reporter, EGF-induced, beta-lactamase ratio, 5 h; at 7.69 µM (top of the series) unless noted
In short: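 AP-1-bla ME-180 cells with beta-lactamase reporter under AP-1 response element, stimulated with EC50 EGF; compounds titrated, 5 hours at 37 degrees Celsius. CCF4 read at 460/530 nm ratio; positive and negative modulators judged by AC50.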

[10] = NFAT Signaling Pathway (AID 444; active = well fitted curve in either direction with a large enough effect, not every such curve was filed as active;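 note: carbachol stimulus at about its EC50 of 1 µM final; % is set by controls: 0 for no effect and ±100 for the full control effect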); conditions: Jurkat NFAT-bla M1, carbachol, beta-lactamase ratio, 5 h; at 7.69 µM (top of the series) unless noted
In short: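 Read-out: CCF4 FRET ratio (460 nm/530 nm) after 1 h RT dye loading, used for %activity and AC50 from titration series. Cells: Jurkat NFAT-β-lactamase/M1 line, treated with compound plus 1 uM carbachol for 5 h, 37 °C.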

[11] = Stat Signaling Pathway (AID 446; active = well fitted curve in either direction with a large enough effect, not every such curve was filed as active;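 note: ME-180 cervical cancer cells given 40 pM IL-6 alongside compound; SIE-controlled beta-lactamase reporter measured as 460/530 nm FRET emission ratio; % is set by controls: 0 for no effect and ±100 for the full control effect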); conditions: ME-180 SIE beta-lactamase reporter, IL-6 stimulated, 5 h; at 7.69 µM (top of the series) unless noted
In short: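 ME-180 cells carrying a SIE-driven beta-lactamase reporter are stimulated with 40 pM IL-6 for 5 h at 37C in the presence of compound. The 460/530 nm FRET substrate ratio is read after 2.5 h at RT. Data are normalised to 300 pM IL-6 and to 125 nM JAK inhibitor controls.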

[12] = biological target: Mitogen-activated protein kinase 10 (Mus musculus) (UniProt Q61831); assay: JNK3 AlphaScreen Assay (AID 530; active = well fitted curve in either direction with a large enough effect, not every such curve was filed as active); conditions: JNK3 lysate, c-Jun phosphorylation; series mostly up to 57.1 µM
In short: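 Room-temperature AlphaScreen kinase assay; pre-activated HepG2 lysate as JNK3 source, biotin-GST-cJun(1-79) substrate, 10 uM ATP, compound 15 min preincubation.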

[13] = biological target: Cytochrome P450 2C9 (Homo sapiens) (UniProt P11712); assay: qHTS Assay for Inhibitors and Substrates of Cytochrome P450 2C9 (AID 883); conditions: recombinant CYP2C9, luciferin-H luminescence, 60 min; series mostly up to 57.1 µM; note: % is set by controls: 0 for no effect and ±100 for the full control effect; nearly all actives have a fitted effect of over 60% in size
In short: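 Turnover of Luciferin-H (100uM, KM) by 10nM human CYP2C9 was measured over 60 min at 37C with NADPH regeneration; inhibitors and some substrates reduce luminescence. Data normalized to sulphaphenazole 57uM.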

[14] = biological target: Cytochrome P450 3A4 (Homo sapiens) (UniProt P08684); assay: qHTS Assay for Inhibitors and Substrates of Cytochrome P450 3A4 (AID 884); conditions: recombinant CYP3A4, Luciferin-PPXE luminescence; series mostly up to 57.1 µM; note: potency is the fitted concentration of half-maximal effect; nearly all actives have a fitted effect of over 50% in size
In short: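 20 nM human CYP3A4 with 25 uM Luciferin-PPXE (at KM) in 200 mM KPO4, preincubated 10 min with compound; NADPH regeneration started a 60 min RT reaction. Luciferin detected by luminescence, normalized to 57 uM ketoconazole as full inhibition.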

[15] = biological target: Cytochrome P450 3A4 (Homo sapiens) (UniProt P08684); assay: qHTS Assay for Activators of Cytochrome P450 3A4 (AID 885); conditions: recombinant CYP3A4, Luciferin-PPXE luminescence, 60 min; series mostly up to 57.1 µM; note: nearly all actives have a fitted effect of over 65% in size
In short: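 Human CYP3A4 (20 nM) with Luciferin-PPXE at 25 uM (its KM) in 200 mM KPO4; 10 min compound preincubation, then NADPH regeneration and 60 min reaction at RT. Luciferin read by luminescence; normalized to 57 uM ketoconazole full inhibition.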

[16] = biological target: Dual specificity protein kinase CLK4 (Homo sapiens) (UniProt Q9HAZ1); assay: qHTS Assay for Inhibitors of CDC-like Kinase 4 (Kinase-Glo Assay) (AID 1770); conditions: recombinant Clk4, Kinase-Glo ATP depletion luminescence; series mostly up to 66.7 µM; note: % is set by controls: 0 for no effect and ±100 for the full control effect; nearly all actives have a fitted effect of over 65% in size
In short: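 Inhibition was judged from remaining ATP, measured by Ultra-Glo luciferase bioluminescence after Clk4 (25 nM) had acted on RS peptide at 1 uM ATP for 4.5 hours, room temperature.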

[17] = biological target: Cytochrome P450 1A2 (Homo sapiens) (UniProt P05177); assay: p450-cyp1a2 (AID 410; calls by dose curve; note: potency is the fitted concentration of half-maximal effect); conditions: recombinant CYP1A2, luciferin-ME demethylation, luminescence; series mostly up to 57 µM
In short: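 Human CYP1A2 (20nM) demethylated Luciferin-ME at its Km (100uM) in 100mM KPO4. After 10 min compound preincubation, NADPH regeneration ran the reaction 60 min at room temperature. Luciferin was read by luminescence, normalized to 57 uM furafylline.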

[18] = qHTS Assay for Identification of Small Molecule Agonists for Hypoxia Response Element Signaling Pathway (AID 914; active = well fitted activation curve with a large enough effect in the signal ratio, with a control signal flat, not every such curve was filed as active; the % refers to the signal ratio; note: potency is the fitted concentration of half-maximal effect; for activation: % of control where 0% means no effect); conditions: ME-180 (cervical carcinoma) HRE-bla reporter, beta-lactamase ratio, CoCl2, 17 h; activation: stronger effect = higher value
In short: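 A beta-lactamase reporter under hypoxia response element control in ME-180 cells served as the system. Compound titrations plus EC50 CoCl2 ran 17 h at 37 degrees Celsius; AC50 values were fitted from %Activity.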

[19] = biological target: Cytochrome P450 2C19 (Homo sapiens) (UniProt P33261); assay: qHTS Assay for Inhibitors and Substrates of Cytochrome P450 2C19 (AID 899); conditions: recombinant CYP2C19, luciferin-H EGE luminescence; series mostly up to 57.1 µM; note: potency is the fitted concentration of half-maximal effect; nearly all actives have a fitted effect of over 60% in size
In short: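 Reactions contain 5nM enzyme, 10uM Luciferin-H EGE (KM) and 50mM KPO4; compound preincubates 10 min at 37C, NADPH regeneration starts turnover for 60 min. Luminescence after detection reagent gives activity.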

Chain of Dual specificity protein kinase CLK4 (Homo sapiens) (Q9HAZ1 whole entry, looked up): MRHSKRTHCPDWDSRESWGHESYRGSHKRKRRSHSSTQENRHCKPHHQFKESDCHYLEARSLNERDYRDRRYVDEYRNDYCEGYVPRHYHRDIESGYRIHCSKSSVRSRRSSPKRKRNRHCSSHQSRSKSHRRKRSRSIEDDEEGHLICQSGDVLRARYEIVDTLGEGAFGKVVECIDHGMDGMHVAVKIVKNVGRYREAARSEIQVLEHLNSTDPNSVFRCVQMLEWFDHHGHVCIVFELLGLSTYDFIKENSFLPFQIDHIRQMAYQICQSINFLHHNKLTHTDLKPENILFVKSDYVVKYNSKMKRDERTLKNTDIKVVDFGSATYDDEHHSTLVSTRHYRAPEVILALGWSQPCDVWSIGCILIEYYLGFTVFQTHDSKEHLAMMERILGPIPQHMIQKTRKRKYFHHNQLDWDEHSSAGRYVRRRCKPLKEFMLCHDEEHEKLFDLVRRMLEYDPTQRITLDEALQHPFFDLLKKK
Chain of 3',5'-cyclic-AMP phosphodiesterase 4B (Homo sapiens) (Q07343 whole entry, looked up): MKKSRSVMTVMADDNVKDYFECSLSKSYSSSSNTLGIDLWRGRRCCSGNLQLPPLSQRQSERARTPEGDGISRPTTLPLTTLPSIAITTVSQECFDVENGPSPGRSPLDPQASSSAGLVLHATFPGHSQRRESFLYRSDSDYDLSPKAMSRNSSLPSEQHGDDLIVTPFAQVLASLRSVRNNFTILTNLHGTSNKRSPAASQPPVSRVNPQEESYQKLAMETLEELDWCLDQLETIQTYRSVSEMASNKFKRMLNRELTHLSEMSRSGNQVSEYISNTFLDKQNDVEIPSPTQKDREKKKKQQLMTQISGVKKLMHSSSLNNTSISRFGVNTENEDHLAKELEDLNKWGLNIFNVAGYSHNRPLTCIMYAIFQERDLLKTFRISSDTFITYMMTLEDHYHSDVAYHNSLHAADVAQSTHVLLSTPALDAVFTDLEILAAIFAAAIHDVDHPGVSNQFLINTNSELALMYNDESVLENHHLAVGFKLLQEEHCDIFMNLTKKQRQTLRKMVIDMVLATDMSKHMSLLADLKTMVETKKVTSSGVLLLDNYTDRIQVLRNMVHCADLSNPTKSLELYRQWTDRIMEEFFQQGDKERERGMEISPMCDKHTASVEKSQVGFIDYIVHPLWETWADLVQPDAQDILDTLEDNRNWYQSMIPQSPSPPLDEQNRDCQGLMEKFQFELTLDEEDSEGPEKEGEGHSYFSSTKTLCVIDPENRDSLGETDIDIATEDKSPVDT
Chain of Cytochrome P450 3A4 (Homo sapiens) (P08684 whole entry, looked up): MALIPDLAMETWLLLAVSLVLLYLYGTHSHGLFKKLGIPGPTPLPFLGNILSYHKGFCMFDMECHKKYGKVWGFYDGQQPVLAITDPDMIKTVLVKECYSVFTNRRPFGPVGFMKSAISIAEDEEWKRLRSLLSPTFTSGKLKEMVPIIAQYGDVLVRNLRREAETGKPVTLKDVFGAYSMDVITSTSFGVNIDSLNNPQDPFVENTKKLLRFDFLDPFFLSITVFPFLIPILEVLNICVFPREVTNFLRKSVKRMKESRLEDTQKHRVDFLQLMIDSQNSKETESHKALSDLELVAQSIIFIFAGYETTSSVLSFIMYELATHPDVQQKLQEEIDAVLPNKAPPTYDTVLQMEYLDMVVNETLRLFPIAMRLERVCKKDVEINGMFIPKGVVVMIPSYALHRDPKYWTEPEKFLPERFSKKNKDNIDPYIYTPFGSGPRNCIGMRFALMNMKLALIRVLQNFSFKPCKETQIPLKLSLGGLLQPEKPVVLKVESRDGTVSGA
Chain of Ubiquitin carboxyl-terminal hydrolase 1 (Homo sapiens) (O94782 whole entry, looked up): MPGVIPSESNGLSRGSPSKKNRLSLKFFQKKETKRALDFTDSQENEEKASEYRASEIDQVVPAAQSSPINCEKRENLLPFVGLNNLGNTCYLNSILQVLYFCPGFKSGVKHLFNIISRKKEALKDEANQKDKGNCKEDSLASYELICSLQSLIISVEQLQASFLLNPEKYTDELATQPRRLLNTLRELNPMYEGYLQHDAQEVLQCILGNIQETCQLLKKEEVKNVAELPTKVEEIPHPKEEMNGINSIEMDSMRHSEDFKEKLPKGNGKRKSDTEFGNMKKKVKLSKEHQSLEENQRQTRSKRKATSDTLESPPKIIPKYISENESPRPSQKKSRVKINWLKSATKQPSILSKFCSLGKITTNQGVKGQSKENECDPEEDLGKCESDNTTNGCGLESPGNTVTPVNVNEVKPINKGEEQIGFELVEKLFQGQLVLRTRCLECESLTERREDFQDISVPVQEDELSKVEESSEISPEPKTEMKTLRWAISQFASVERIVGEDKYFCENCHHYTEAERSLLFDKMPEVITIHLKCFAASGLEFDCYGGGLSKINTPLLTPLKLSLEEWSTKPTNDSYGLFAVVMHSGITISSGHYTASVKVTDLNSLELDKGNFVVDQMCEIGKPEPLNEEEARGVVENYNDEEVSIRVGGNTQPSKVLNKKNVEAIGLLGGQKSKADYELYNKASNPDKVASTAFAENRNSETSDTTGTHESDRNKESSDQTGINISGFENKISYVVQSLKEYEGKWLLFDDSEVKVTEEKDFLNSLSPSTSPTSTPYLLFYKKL
Chain of Glucocorticoid receptor (Homo sapiens) (P04150 whole entry, looked up, the tested form may be a part): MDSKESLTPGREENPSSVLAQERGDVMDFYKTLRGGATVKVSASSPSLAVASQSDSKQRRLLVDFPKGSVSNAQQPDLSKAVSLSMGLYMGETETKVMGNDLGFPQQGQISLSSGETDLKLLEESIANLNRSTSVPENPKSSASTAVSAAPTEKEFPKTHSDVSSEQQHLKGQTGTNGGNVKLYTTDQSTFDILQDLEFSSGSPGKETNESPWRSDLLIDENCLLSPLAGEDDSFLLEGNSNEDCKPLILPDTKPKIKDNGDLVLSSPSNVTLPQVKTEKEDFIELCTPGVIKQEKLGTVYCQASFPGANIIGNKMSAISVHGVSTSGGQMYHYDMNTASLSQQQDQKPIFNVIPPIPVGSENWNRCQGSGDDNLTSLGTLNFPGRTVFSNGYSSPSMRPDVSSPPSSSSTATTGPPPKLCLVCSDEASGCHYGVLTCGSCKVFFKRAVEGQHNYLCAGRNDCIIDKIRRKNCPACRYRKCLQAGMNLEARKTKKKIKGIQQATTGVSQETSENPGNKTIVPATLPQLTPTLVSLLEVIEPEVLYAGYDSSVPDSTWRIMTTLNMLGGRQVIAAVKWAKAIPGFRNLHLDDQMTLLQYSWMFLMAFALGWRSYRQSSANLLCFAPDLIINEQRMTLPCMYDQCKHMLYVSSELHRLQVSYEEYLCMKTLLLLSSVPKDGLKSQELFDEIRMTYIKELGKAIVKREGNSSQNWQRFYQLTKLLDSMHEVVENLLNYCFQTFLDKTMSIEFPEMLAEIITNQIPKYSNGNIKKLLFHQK
Chain of Lysosomal acid glucosylceramidase (Homo sapiens) (P04062 whole entry, looked up): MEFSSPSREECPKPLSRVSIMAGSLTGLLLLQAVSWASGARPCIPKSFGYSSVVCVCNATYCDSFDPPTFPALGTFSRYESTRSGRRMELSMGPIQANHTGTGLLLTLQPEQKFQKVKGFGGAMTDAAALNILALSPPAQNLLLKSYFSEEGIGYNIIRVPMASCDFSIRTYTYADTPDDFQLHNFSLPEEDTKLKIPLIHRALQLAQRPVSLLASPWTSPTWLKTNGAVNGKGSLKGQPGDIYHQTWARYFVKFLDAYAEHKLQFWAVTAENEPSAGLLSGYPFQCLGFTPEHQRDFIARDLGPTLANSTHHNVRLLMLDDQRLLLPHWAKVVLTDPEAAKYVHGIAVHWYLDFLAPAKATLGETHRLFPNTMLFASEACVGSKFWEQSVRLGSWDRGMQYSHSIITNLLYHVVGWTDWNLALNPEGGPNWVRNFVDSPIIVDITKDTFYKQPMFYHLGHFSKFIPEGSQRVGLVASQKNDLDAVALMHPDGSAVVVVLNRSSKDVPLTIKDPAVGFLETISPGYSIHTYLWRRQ
Chain of Cytochrome P450 1A2 (Homo sapiens) (P05177 whole entry, looked up): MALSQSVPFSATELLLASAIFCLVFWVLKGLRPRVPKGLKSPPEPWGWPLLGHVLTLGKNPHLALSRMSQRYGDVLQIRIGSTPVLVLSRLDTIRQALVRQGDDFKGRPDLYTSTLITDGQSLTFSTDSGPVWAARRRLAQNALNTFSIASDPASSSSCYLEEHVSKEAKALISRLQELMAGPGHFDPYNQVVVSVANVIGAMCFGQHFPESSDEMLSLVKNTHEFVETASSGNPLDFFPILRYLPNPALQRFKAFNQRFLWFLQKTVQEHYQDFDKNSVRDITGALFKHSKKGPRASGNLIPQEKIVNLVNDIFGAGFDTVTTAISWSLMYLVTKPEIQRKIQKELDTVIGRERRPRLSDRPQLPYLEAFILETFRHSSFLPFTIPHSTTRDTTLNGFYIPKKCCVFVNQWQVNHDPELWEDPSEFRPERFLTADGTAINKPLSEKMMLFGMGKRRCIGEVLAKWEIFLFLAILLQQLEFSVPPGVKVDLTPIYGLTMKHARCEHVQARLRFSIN
Chain of Cytochrome P450 2C9 (Homo sapiens) (P11712 whole entry, looked up): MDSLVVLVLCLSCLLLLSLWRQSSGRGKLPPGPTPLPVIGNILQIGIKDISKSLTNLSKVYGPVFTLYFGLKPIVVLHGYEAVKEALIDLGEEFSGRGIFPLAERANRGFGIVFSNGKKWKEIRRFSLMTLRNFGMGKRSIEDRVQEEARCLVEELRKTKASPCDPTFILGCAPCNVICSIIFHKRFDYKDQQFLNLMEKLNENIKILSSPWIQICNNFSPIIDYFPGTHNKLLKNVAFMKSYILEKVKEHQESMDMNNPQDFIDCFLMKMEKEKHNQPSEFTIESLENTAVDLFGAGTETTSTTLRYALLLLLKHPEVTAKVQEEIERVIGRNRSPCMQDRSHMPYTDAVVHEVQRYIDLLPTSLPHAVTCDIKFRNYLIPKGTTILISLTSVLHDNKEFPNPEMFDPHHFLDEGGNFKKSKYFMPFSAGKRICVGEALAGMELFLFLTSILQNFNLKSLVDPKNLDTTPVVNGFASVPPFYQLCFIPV

CCNc1ncc2nc(-c3ccc(Cl)cc3)c(=O)n(-c3ccc(OC)cc3)c2n1
inactive: Potency [1] > 11.4 µM | Potency [2] > 9.22 µM | Potency [3] > 46 µM | Potency [4] | Potency [5] | Potency [6] | Potency [7] | outcome [8]

Cc1noc(C)c1-c1nccc(NC2CC2)n1
inactive: Potency [1] > 11.4 µM | activity change, negative = inhibition [9] 13.6% | activity change, negative = inhibition [10] 19.7% | activity, negative = inhibition [11] 1.49% | Potency [2] > 46 µM | Potency [3] > 46 µM | Potency [12] | Potency [4] | activity change, negative = inhibition [13] 3.44% [at 2.29 µM] | Potency [15] | Potency [16] | Potency [7] | outcome [8]
active: Potency [14] 2.51 µM

COc1ncc2nc(-c3cn(C)c4ccccc34)c(=O)n(C[C@H]3CCCO3)c2n1
inactive: Potency [1] > 11.4 µM | activity change, negative = inhibition [9] -6.51% | activity change, negative = inhibition [10] 3.98% | activity, negative = inhibition [11] -5.17% | Potency [2] > 9.22 µM | Potency [3] > 46 µM | Potency [12] | Potency [5] | Potency [6] | Potency [7] | outcome [8]

Cc1cnc(CNc2cc(-c3cccnc3)ncn2)cn1
active: Potency [17] 15.8 µM | Potency [5] 31.6 µM
inactive: activity change, negative = inhibition [9] -14.2% | activity change, negative = inhibition [10] -1.2% | activity, negative = inhibition [11] -0.57% | Potency [2] > 46 µM | Potency [3] > 46 µM | Potency [12] | Potency [4] | Potency [15] | Potency [6] | Potency [7] | outcome [8]

Cc1cnc(CNc2nc(-c3ccoc3)nc3ccccc23)cn1
active: Potency [17] 2 µM
inactive: Potency [1] > 11.4 µM | activity change, negative = inhibition [9] -13.5% | activity, negative = inhibition [11] 9.84% | Potency [2] > 46 µM | Potency [3] > 46 µM | Potency [12] | Potency [15] | activation [18] -5.75% | Potency [16] | Potency [7] | outcome [8]

COc1ncc2nc(-c3cn(C)c4ccccc34)c(=O)n(CCc3ccccc3)c2n1
inactive: Potency [1] > 11.4 µM | activity change, negative = inhibition [9] 24.3% | activity change, negative = inhibition [10] -1.31% | Potency [2] > 9.22 µM | Potency [3] > 46 µM | Potency [5] | Potency [6] | Potency [7] | outcome [8]
active: Potency [18] 1 µM

COc1ccc(CNc2cc(-c3ccccc3OC)ncn2)c(OC)c1
active: Potency [14] 6.31 µM | Potency [19] 2 µM
inactive: Potency [1] > 11.4 µM | activity change, negative = inhibition [9] -6.46% | activity change, negative = inhibition [10] 17.7% | activity, negative = inhibition [11] 5.25% | Potency [2] > 46 µM | Potency [3] > 46 µM | Potency [12] | Potency [4] | Potency [15] | Potency [5] | Potency [6] | Potency [7] | outcome [8]
